Source: PubChem BioAssay
Unmarked numbers belong to inactive results. The source made the active and inactive calls. No rule for the calls is given here.

Experiments:
[1] = system: Botulinum neurotoxin type F light chain protease (Clostridium botulinum); assay: Clostridium botulinum type F light chain protease inhibitors, microsphere substrate cleavage, validation (AID 588459); details: multiplex microsphere protease substrate cleavage assay, flow cytometry; at 10 µM; hits give high values
[2] = target: Botulinum neurotoxin type A (Clostridium botulinum) (UniProt P0DPI0); assay: BoNT/A light chain protease inhibitors, biochemical, multiplex microsphere flow cytometry, validation set (AID 588460); details: at 10 µM, hits give high values
Chain of Botulinum neurotoxin type A (Clostridium botulinum) (P0DPI0 whole entry, looked up): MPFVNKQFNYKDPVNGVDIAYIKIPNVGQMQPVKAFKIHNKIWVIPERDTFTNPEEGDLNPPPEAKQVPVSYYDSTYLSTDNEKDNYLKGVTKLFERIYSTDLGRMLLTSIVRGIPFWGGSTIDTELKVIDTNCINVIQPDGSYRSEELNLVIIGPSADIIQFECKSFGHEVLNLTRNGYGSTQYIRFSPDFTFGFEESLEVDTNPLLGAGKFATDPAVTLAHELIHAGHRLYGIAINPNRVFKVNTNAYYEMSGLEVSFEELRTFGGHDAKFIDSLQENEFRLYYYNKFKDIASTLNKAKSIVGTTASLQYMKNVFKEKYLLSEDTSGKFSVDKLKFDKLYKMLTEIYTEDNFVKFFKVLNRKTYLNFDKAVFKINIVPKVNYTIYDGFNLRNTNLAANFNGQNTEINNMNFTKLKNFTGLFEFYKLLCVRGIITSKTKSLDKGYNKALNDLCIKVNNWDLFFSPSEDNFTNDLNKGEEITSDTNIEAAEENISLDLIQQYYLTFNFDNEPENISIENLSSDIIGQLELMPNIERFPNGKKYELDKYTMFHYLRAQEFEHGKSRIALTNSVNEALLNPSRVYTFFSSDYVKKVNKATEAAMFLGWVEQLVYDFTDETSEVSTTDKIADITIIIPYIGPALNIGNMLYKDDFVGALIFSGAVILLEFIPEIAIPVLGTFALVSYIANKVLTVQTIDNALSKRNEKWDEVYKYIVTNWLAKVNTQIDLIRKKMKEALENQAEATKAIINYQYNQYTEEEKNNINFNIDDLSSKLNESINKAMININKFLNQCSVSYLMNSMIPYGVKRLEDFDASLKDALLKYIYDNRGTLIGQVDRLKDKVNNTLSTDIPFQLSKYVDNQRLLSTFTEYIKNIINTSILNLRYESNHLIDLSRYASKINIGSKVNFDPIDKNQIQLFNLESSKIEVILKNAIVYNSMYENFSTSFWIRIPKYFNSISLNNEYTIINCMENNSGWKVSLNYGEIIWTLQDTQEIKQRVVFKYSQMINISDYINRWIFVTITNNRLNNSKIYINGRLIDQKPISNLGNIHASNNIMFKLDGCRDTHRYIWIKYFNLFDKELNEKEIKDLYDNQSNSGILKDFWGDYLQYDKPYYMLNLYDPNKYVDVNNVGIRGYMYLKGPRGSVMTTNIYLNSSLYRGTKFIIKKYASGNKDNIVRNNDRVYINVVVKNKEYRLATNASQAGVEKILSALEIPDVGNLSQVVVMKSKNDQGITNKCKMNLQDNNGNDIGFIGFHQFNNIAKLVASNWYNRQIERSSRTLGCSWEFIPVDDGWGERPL

[3] = target: Lethal factor (Bacillus anthracis) (UniProt P15917); assay: Bacillus anthracis lethal factor inhibition, microsphere flow cytometry protease assay, validation at 10 µM (AID 588461); details: multiplex microsphere protease cleavage assay, hits give high values
Chain of Lethal factor (Bacillus anthracis) (P15917 whole entry, looked up): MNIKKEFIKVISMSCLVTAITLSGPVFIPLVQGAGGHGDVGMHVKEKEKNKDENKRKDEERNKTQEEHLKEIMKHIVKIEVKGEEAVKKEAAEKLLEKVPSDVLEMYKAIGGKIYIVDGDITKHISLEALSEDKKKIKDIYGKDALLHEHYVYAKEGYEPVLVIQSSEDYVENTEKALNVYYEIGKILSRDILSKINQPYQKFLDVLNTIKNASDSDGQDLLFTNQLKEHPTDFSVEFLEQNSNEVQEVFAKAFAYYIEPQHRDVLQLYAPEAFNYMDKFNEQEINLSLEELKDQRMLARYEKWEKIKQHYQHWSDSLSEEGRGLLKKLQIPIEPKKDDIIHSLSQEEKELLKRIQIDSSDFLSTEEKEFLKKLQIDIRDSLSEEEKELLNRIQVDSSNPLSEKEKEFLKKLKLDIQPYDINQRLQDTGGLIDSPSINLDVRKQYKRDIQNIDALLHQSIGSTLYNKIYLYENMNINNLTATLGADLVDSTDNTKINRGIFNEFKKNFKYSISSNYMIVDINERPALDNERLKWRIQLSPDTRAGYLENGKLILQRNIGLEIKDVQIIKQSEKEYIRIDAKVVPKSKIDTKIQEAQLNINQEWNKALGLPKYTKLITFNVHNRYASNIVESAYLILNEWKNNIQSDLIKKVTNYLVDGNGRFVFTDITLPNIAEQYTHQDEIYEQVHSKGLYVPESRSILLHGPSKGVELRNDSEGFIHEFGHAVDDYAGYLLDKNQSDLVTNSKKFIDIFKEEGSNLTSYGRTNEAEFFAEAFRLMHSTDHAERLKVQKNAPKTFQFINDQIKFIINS

| SMILES | inhibition [1] | inhibition [2] | inhibition [3] |
| --- | --- | --- | --- |
| CC12CN3CC(C)(CN(C1)C3c1ccc([N+](=O)[O-])o1)C2 (configuration not stated) | -3.2% | -1.4% | -5.6% |
| CC(C)(C)c1ccc(C(O)CCCN2CCC(C(O)(c3ccccc3)c3ccccc3)CC2)cc1 (configuration not stated) |  | -2.5% | -3.6% |
| CCOC(=O)C1=C(N)Oc2c(c(=O)[nH]c3ccccc23)C1c1ccccc1 (configuration not stated) | 0.4% | 1.1% | -1.6% |
| COc1ccc(CCCC(=O)O)c(C)c1 | -0.2% | 0.1% | 6.1% |
| CCN(CC)CCNC(=O)c1ccc(N)cc1 |  |  | 2.4% |
| Cc1oc2c(CN3CCCC3)c(O)ccc2c(=O)c1-c1ccc(Cl)cc1 | -1.2% | -0.3% | -0.5% |
| CN1C(C(=O)Nc2ccccn2)=C(O)c2sccc2S1(=O)=O | 0.5% | -0.2% | -1.1% |
| CCCCCC(O)c1cccc(OCc2ccc3ccccc3n2)c1 (configuration not stated) | 0.9% | 0.6% | -0.8% |
| CC(C(=O)O)c1cccc(C(=O)c2ccccc2)c1 (configuration not stated) |  | -1.5% | 5.8% |
| Nc1nc2c(ncn2COCCO)c(=O)[nH]1 |  |  | 0.4% |
| CC[C@H](C)C(=O)O[C@H]1C[C@@H](C)C=C2C=C[C@H](C)[C@H](CC[C@@H]3C[C@@H](O)CC(=O)O3)[C@H]21 |  | 0.7% | 10.4% |
| Cc1nnc(SCC2=C(C(=O)O)N3C(=O)[C@@H](NC(=O)Cn4cnnn4)[C@H]3SC2)s1 |  |  | 0.6% |
| CC(C)OC(=O)CC1C(=O)NCCN1C(=S)NC(=O)c1cccs1 (configuration not stated) | 0.8% | -1.7% | -5.8% |
| Cc1ccc(C(CC(=O)NCc2ccco2)c2ccc(OC(C)C)cc2)cc1 (configuration not stated) | 0.4% | -1.6% | -4% |
| COc1ccccc1OS(=O)(=O)c1ccc(NC(C)=O)cc1 | -1.9% | 1.2% | 3% |
| c1ccc(SSc2ccccc2)cc1 | 0.3% | -1.5% | -8.9% |
| COc1ccc(-n2cc(CNCc3cccnc3)c(-c3cccc(F)c3)n2)cc1 | -3.6% | -0.7% | -8.2% |
| O=C1CC2(CCCC2)CC(=O)N1CCCCN1CCN(c2ncccn2)CC1 |  | 0.2% | 6.7% |
| CC(C)OC(=O)C(C)(C)Oc1ccc(C(=O)c2ccc(Cl)cc2)cc1 |  |  | -0.7% |
| CN(C)CCC(c1ccc(Cl)cc1)c1ccccn1 (configuration not stated) |  | -0.2% |  |
| CC(=O)OCC(=O)[C@@]1(O)CC[C@H]2[C@@H]3CCC4=CC(=O)C=C[C@]4(C)[C@H]3[C@@H](O)C[C@@]21C | -5.9% | -1.8% | -2.4% |
| COc1ccc(CN2CCC(=O)NC2=O)cc1 | -2.3% | -0.1% | -3.5% |
| CC(C)NCC(O)COc1ccc(CC(N)=O)cc1 (configuration not stated) |  | -1.9% | -2.4% |
| CCc1cccc2c1NC1(CCCC1)CC2C (configuration not stated) |  | -1.3% | 167% (active) |
| CC1(C)CC(C(CC(=O)N2CCCC2)Cc2ccccc2)CCO1 (configuration not stated) | -0.7% | 0.6% | 3.1% |
| CN1CCc2cccc3c2[C@@H]1Cc1ccc(O)c(O)c1-3 |  | -6.6% | -53.3% |
| O=C(O)CCNC(=O)c1ccccc1 |  |  | -7.3% |
